In the library only some 4.1% were active in any assay of this set; here they are far more common.
LMP1 NFkB inh: EBV LMP1-driven NF-kappaB luciferase reporter inhibitors, primary screen, cell-based, luminescence, single point | LMP1-induced NF-kappaB luciferase reporter cells | inhibition, % at 12.5 µM | 350,000 tested, 0.69% active; in the data active = inhibition above about 41%;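 note: 0% = neutral control wells and 100% = reference inhibitor control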
TROY signal inh: inhibitors of TROY-driven NF-kB signaling, primary screen, Q293 LMP1-TROYcd cells, NF-kB luciferase, uHTS. Q293 LMP1-TROYcd NF-kB luciferase reporter, 4 h. 360,000 tested, 0.98% active. inhibition, % at 10 µM. AID 1347056, 2019;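 active = compounds whose plate-normalised and pattern-corrected inhibition of the luciferase reporter signal at the single screening dose is 50% or more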
TRPM1 prom inh: inhibitors of MITF-dependent TRPM1 promoter reporter, primary screen, cell-based, SK-MEL-5, single point, luciferase; SK-MEL-5 TRPM1 promoter luciferase, 24 h; 330,000 tested, 0.83% active; inhibition, % at 12.5 µM;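 active = mean inhibition across replicates of 60% or more, whatever share of single replicates reaches that level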
Shn3 inh set2: reduction of Shn3 3'UTR firefly luciferase signal, primary screen, Schnurri-3 inhibitor project, cell-based, Clone20 osteoblasts, set 2; Clone20 osteoblast Shn3 3'UTR firefly luciferase, 24 h; 360,000 tested, 0.52% active; inhibition, % at 12.5 µM;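 active = mean inhibition of at least 75% with every replicate also reaching 75%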;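 note: 0% = median of neutral control wells and 100% = pilot-screen positive control compound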
TWEAK-Fn14 inh: inhibitors of TWEAK-Fn14 signaling, primary screen, luciferase reporter cells, uHTS. inhibition, % at 10 µM. TWEAK-stimulated Fn14 reporter cells, luciferase luminescence, 8 h. AID 1159606, 2016. 360,000 tested, 2% active; in the data active = inhibition above about 50%
Peg3 prom inh-1: Peg3 promoter-driven luciferase inhibitors, primary screen, cell-based, HeLa, luciferase luminescence; HeLa PEG-Prom luciferase reporter, overnight; inhibition, % at 20 µM; 360,000 tested, 1.7% active;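 active = inhibition of at least 50% at 20 µM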
Peg3 prom inh-2: Peg3 promoter reporter inhibitors, retest, confirmation, cell-based, HeLa, luciferase reporter, single concentration | 1,300 tested, 84% active | inhibition, % at 20 µM | HeLa PEG-Prom luciferase reporter, luminescence, overnight | shares compounds with Peg3 prom inh-1 | AID 602417, 2012;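 active = at 20 µM dose, 40% or more inhibition averaged across four replicates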
Starred values were filed as active, the others as inactive.

Screening COc1ccccc1CCNC(=O)c1cc(-c2ccncc2)nc2ccc(Br)cc12 returned LMP1 NFkB inh -45, TROY signal inh 11, TRPM1 prom inh 1, Shn3 inh set2 24, TWEAK-Fn14 inh 33, Peg3 prom inh-1 60* and Peg3 prom inh-2 36.
CCOCCCNC1=C(Cl)C(=O)c2ccccc2C1=O was read as LMP1 NFkB inh -6, TROY signal inh -29, TRPM1 prom inh 30, Shn3 inh set2 -12, TWEAK-Fn14 inh -1 and Peg3 prom inh-1 -93.
Screening Cc1ccc(S(=O)(=O)N2CCOCC2)cc1NC(=O)CNc1ccccc1N1CCCC1=O returned LMP1 NFkB inh 0, TROY signal inh 2, TRPM1 prom inh -2, Shn3 inh set2 8, TWEAK-Fn14 inh -5 and Peg3 prom inh-1 6.
`COc1nc(N)c(C#N)c(-c2ccc(N(C)CCC#N)cc2)c1C#N` gave LMP1 NFkB inh 4, TROY signal inh 17, TRPM1 prom inh 10, Shn3 inh set2 22, TWEAK-Fn14 inh 4, Peg3 prom inh-1 58* and Peg3 prom inh-2 66*.
`CN(C)c1ccc(N=Nc2ccc(C(=O)O)cc2)cc1` gave LMP1 NFkB inh 36, TROY signal inh 46, TRPM1 prom inh 66*, Shn3 inh set2 34, TWEAK-Fn14 inh 98*, Peg3 prom inh-1 65* and Peg3 prom inh-2 35.
CC(=O)CCc1ccc(Oc2nc(-c3cccnc3)nc3ccccc23)cc1 was read as LMP1 NFkB inh -4, TROY signal inh 7, TRPM1 prom inh -1, Shn3 inh set2 10, TWEAK-Fn14 inh -8, Peg3 prom inh-1 66* and Peg3 prom inh-2 40.
Cc1ccc(S(=O)(=O)NC(=O)C2(C)CCN2C(=O)CC2CCCC2)nc1 (centres undefined) was read as TROY signal inh -11, Shn3 inh set2 -1, TWEAK-Fn14 inh -4 and Peg3 prom inh-1 3.
`O=C1NC[C@H](c2ccccc2)OC(=O)[C@@H](Cc2ccc(F)cc2)CC/C=C/C[C@@H]1CC(=O)N(CCO)Cc1ccccc1` gave LMP1 NFkB inh 4, TROY signal inh 4, TRPM1 prom inh 11, Shn3 inh set2 2, TWEAK-Fn14 inh 19 and Peg3 prom inh-1 35.
`Cc1ccccc1N1CCN(C2=NC(=O)/C(=C\c3cccs3)S2)CC1` gave LMP1 NFkB inh -2, TROY signal inh 22, TRPM1 prom inh -24, Shn3 inh set2 7, TWEAK-Fn14 inh -8 and Peg3 prom inh-1 -99.
For CCOC(=O)N1CCN(c2cc(NCCO)c([N+](=O)[O-])c3nonc23)CC1 the results were LMP1 NFkB inh -4, TROY signal inh -14, TRPM1 prom inh 6, Shn3 inh set2 5, TWEAK-Fn14 inh -15 and Peg3 prom inh-1 4.
For COc1cccc(/C=N/n2cnc3cc(C)c(C)cc32)c1OC the results were LMP1 NFkB inh -16, TROY signal inh -45, TRPM1 prom inh -72, Shn3 inh set2 -52, TWEAK-Fn14 inh -33 and Peg3 prom inh-1 -158.
O=C(CNC(=O)C(c1ccccc1)c1ccccc1)N/N=C/c1ccc(O)cc1O was read as LMP1 NFkB inh 17, TROY signal inh 13, TRPM1 prom inh 38, Shn3 inh set2 79, TWEAK-Fn14 inh 4, Peg3 prom inh-1 51* and Peg3 prom inh-2 65*.
`COc1cc(/C=N/O)ccc1OCc1ccc(C(=O)O)cc1` gave LMP1 NFkB inh 86*, TROY signal inh -50, TRPM1 prom inh 96*, Shn3 inh set2 90*, TWEAK-Fn14 inh 17, Peg3 prom inh-1 86* and Peg3 prom inh-2 69*.
`COc1ccc(/C=C/C(=O)Nc2cc(F)ccc2C)cc1S(=O)(=O)N1CCOCC1` gave LMP1 NFkB inh 10, TROY signal inh 18, TRPM1 prom inh 4, Shn3 inh set2 -16, TWEAK-Fn14 inh 4 and Peg3 prom inh-1 1.

From PubChem BioAssay
